The values below come from PubChem BioAssay AID1645838 (ICCB-Longwood Screening Facility, Harvard Medical School, 2021).

“And” between values parts separate entries of the source, which are not always exact repeats. Identical values can stand only once. Screen size: about 2,000 compounds; about 100 (5%) were called active. No stated cut-off is given here; in the data, active means z-score above about 2; inactive means the rest. The entries come from a sample that favours actives as a whole. Where a structure was tested more than once in an assay, its records may differ in their call.

A short description of this assay: supercomplex reporter luminescence per Hoechst cell count – Hoechst nuclei count (AID 1645838).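 On all read-outs here: control cybrid cells.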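 On z-score: higher means more mitochondrial supercomplex formation.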 Particulars: Cells, luminescence/Hoechst cell count ratio; for z-score: stronger effect = higher value; for cell count: measured here: cell number, Hoechst nuclei count.
The mark [1] stands for this setting: library stock concentration (final well concentration not given) 46 uM.
Setting [2] is: library stock concentration (final well concentration not given) 278 uM.
Where [3] appears, read: library stock concentration (final well concentration not given) 1.67 mM.
Where [4] appears, read: library stock concentration (final well concentration not given) 10 mM.
Where [5] appears, read: library stock concentration (final well concentration not given) 80 uM.
The mark [6] stands for this setting: library stock concentration (final well concentration not given) 400 uM.
Setting [7] is: library stock concentration (final well concentration not given) 2 mM.

For `CCCCC[C@@](C)(O)/C=C/[C@H]1C(=O)C[C@H](O)[C@@H]1C/C=C\CCCC(=O)O`, the z-score is -0.768 (inactive) and the cell count stood at 5670.

With `O=c1ncccn1C1OC(CO)C(O)C1O` (stereo not given), the z-score was -0.336 (inactive) under setting [1], -0.313 (inactive) under setting [2], -0.302 (inactive) under setting [3] and 0.386 (inactive) under setting [4]. Moreover, the cell count by setting is: under setting [1], 5670; under setting [2], 5220; under setting [3], 4780; under setting [4], 3500.

For the compound `c1cc2c(cc1C1CCCCC1)c1c3n2CCNC3CCC1` (stereo not given), the z-score is -0.207 (inactive) under setting [1], -0.279 (inactive) under setting [2], 0.239 (inactive) under setting [3] and 3.28 (active) under setting [4]. The cell count reads like this: under setting [1], 6430; under setting [2], 6250; under setting [3], 6160; under setting [4], 4320.

For the compound `CCCCCCCC/C=C\CCCCCCCC(=O)NCCS(=O)(=O)O`, the z-score is -0.251 (inactive) and the cell count worked out at 5290.

In the case of `CCCCCCCCCCCCC/C=C/[C@H](O)[C@@H](CO)NC(=O)CCCCCCCCCCCCCCCCCCCCCCC`, the z-score is 0.79 (inactive) and the cell count turned out to be 5520.

`O=C(O)CCC/C=C\CC1C2CCC(O2)C1CNNC(=O)Nc1ccccc1` (stereo not given): the z-score was -0.631 (inactive) and the cell count was 5630.

`Cc1ccc(C(=O)Nc2cccc(C(F)(F)F)c2)cc1Nc1nc(-c2cccnc2)nc2c1cnn2C`: the outcome (library stock 10 mM) is “inactive; censored for cell count”. Further, the z-score runs as follows: under setting [5], -0.121 (inactive); under setting [6], 0.0935 (inactive); under setting [7], 1.5 (inactive). The cell count turned out to be 5540 under setting [5], 5440 under setting [6] and 3810 under setting [7].

Take `Cc1ccc(C(=O)Nc2cccc(C(F)(F)F)c2)cc1Nc1cncc(C(N)=O)c1`: the z-score is -0.656 (inactive) under setting [5], -0.351 (inactive) under setting [6], -0.861 (inactive) under setting [7] and -0.825 (inactive) under setting [4]. In addition, the cell count was 4950 under setting [5], 4630 under setting [6], 5070 under setting [7] and 4410 under setting [4].

Regarding `Cc1ccc(NC(=O)c2cccc(C(C)(C)C#N)c2)cc1Nc1ccc2ncn(C)c(=O)c2c1`, the outcome (library stock 10 mM) is “inactive; censored for cell count”. The z-score was -0.155 (inactive) under setting [1]; 1.5 (inactive) under setting [5]; 0.171 (inactive) under setting [2]; 1.71 (inactive) under setting [6]; 0.888 (inactive) under setting [3]; 2.43 (active) under setting [7]. Under setting [4], the z-score was 3.11 (active). The cell count is 6500 under setting [1]; 3700 under setting [5]; 6060 under setting [2]; 3410 under setting [6]; 4330 under setting [3]; 2280 under setting [7]. Besides, under setting [4], the cell count was found to be 1960.

For the compound `CCCCC(C)(C)[C@H](O)/C=C/[C@@H]1[C@@H](C/C=C\CCCC(=O)O)[C@@H](O)C[C@H]1O`, the z-score is -0.23 (inactive) and the cell count came out at 5200.

`CCCCC/C=C\C=C\C(O)CCCCCCCC(=O)OC[C@@H](COC(=O)CCCCCCC/C=C\C=C\C(O)CCCCC)OC(=O)CCCCCCC/C=C\C=C\C(O)CCCCC` (stereo not given in full): the z-score is -0.295 (inactive) and the cell count is 5700.

Regarding `CC(=O)c1ccc2c(c1)c1cc(C(C)=O)ccc1n2CCNC(C)C`, the outcome runs as follows: (library stock 2 mM) “inactive; censored for cell count”; (library stock 10 mM) “inactive; censored for cell count”. Further, the z-score runs as follows: under setting [5], 0.38 (inactive); under setting [6], 4.83 (active). Also, the cell count turned out to be 5240 under setting [5] and 2850 under setting [6].

For the compound `CCCCCC(=O)CC[C@@H]1[C@@H](C/C=C\CCCC(=O)O)[C@@H](O)C[C@H]1O`, the z-score is 0.125 (inactive) and the cell count came to 5560.

Consider `CCCCCCCCCCCCCCCCCCOC[C@H](COP(=O)([O-])OCC[N+](C)(C)C)OC(C)=O`, for which the z-score is -1.9 (inactive) and the cell count was determined as 5980.

Turning to `CCN(CC)Cc1ccc(C(=O)N(CCc2ccccc2OC)C2CCNC2)cc1` (stereo not given), the z-score is, setting by setting: under setting [5], 0.157 (inactive); under setting [6], 0.267 (inactive); under setting [7], 0.915 (inactive); under setting [4], 3.1 (active). Further, the cell count stood at 5850 under setting [5], 5490 under setting [6], 4680 under setting [7] and 3340 under setting [4].

As to `C[C@@H]1C[C@H]2O[C@@H]2/C=C\C=C\C(=O)Cc2c(Cl)c(O)cc(O)c2C(=O)O1`, the outcome was “inactive; censored for cell count”.

With `CCOc1cc(CC(=O)NC(CC(C)C)c2ccccc2N2CCCCC2)ccc1C(=O)O` (stereo not given), the z-score by setting is: under setting [1], -0.125 (inactive); under setting [2], -0.238 (inactive); under setting [3], -0.332 (inactive); under setting [4], -0.204 (inactive). For the same compound, the cell count is, setting by setting: under setting [1], 4820; under setting [2], 5070; under setting [3], 5220; under setting [4], 4740.

Turning to `O=C(O)C1CCC(c2cc3cccnc3c(-c3cccc(F)c3)n2)CC1` (stereo not given), the z-score reads like this: under setting [1], 0.62 (inactive); under setting [2], 1.24 (inactive); under setting [3], 1.5 (inactive); under setting [4], 1.76 (inactive). The cell count under setting [1] turned out to be 6220, the cell count under setting [2] came out at 6290, the cell count under setting [3] came to 5980 and the cell count under setting [4] stood at 6420.

Regarding `COc1cccc2cc(-c3nc(C4CCC(C(=O)O)CC4)n4ncnc(N)c34)[nH]c12` (stereo not given), the outcome (library stock 10 mM) was “inactive; censored for cell count”. In addition, the z-score by setting is: under setting [5], -0.563 (inactive) and 0.107 (inactive); under setting [6], -0.188 (inactive) and 0.529 (inactive); under setting [7], 1.25 (inactive) and 2.27 (active). Further, the cell count was 4660 and 5660 under setting [5]; 3600 and 4570 under setting [6]; 2190 and 2510 under setting [7].

`COc1ccc(/C=C/c2cc(O)cc(O)c2)cc1O`: the outcome is “inactive; censored for cell count”.

For the compound `Cc1cnc(Nc2ccc(OCCN3CCCC3)cc2)nc1Nc1cccc(S(=O)(=O)NC(C)(C)C)c1`, the outcome (library stock 10 mM) is “inactive; censored for cell count”. For the same compound, the z-score is -0.00359 (inactive) under setting [1], -0.105 (inactive) under setting [2] and 5.46 (active) under setting [3]. The cell count came out at 4980 under setting [1], 5010 under setting [2] and 2610 under setting [3].

On to `CN(c1ccccc1CNc1nc(Nc2ccc3c(c2)CC(=O)N3)ncc1C(F)(F)F)S(C)(=O)=O`, for which the outcome is “inactive; censored for cell count” (library stock 2 mM) and “inactive; censored for cell count” (library stock 10 mM). In addition, the z-score is 0.0927 (inactive) under setting [5] and 0.505 (inactive) under setting [6]. Also, the cell count runs as follows: under setting [5], 4980; under setting [6], 4440.

With `C=CCn1c(=O)c2cnc(Nc3ccc(N4CCN(C)CC4)cc3)nc2n1-c1cccc(C(C)(C)O)n1`, the outcome is “inactive; censored for cell count” (library stock 1.67 mM) and “inactive; censored for cell count” (library stock 10 mM). The z-score is, setting by setting: under setting [1], -0.147 (inactive); under setting [2], -0.118 (inactive). Moreover, the cell count amounted to 4940 under setting [1] and 4830 under setting [2].
